Screening results (PubChem BioAssay)
A selection: hits, their analogues and other compounds. The true share with any hit is near 2.8%.
GLP1R ag – qHTS of GLP-1 Receptor Agonists; Potency, µM (doses to about 45.6 µM), without a hit: at the highest dose activation, usual class: activators; AID 624172, 2012; Glucagon-like peptide 1 receptor (Homo sapiens), P43220; HEK293 GLP-1R CRE-luciferase, luminescence, 4-6 h; cells express a hypersensitive GLP-1R form; 380,000 tested, 0.007% active; further: potency means the concentration at half of the fitted maximal effect; % of control where 0% means no effect
Target sequence (P43220 whole entry, looked up): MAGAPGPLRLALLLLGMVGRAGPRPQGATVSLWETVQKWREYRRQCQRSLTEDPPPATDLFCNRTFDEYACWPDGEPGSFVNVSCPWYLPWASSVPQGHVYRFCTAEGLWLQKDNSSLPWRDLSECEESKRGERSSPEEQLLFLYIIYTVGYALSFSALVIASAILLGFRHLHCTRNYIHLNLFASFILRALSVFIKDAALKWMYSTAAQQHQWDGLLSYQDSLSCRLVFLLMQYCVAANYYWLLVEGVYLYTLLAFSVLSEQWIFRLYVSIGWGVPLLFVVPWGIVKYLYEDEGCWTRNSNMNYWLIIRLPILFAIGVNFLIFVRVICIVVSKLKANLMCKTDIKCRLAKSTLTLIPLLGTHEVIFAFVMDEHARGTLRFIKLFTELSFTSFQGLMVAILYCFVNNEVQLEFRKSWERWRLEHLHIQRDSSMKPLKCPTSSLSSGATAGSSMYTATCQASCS
GLP-1R inv ag – qHTS of GLP-1 Receptor Inverse Agonists (Inhibition Mode). Glucagon-like peptide 1 receptor (Homo sapiens), P43220. HEK293 GLP-1R CRE-luciferase, luminescence, 24 h; GLP-1R form is constitutively active. Potency, µM (titrated, usually from 38.3 µM), for the others: at the highest dose activity change, negative = inhibition, usual class: inhibitors. 410,000 tested, 1.6% active. AID 624417, 2012; further: potency means the concentration at half of the fitted maximal effect; on the % scale 0 is the no-effect control and ±100 the full control effect; nearly all actives have a fitted effect of over 55% in size
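Constitutively active GLP-1R drives a cAMP-responsive luciferase in stably transfected HEK293 cells; test compounds are added after overnight (12 h) attachment and left 24 hr, and signal loss in luminescence marks inhibition.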
GLS inhibitor – qHTS for Inhibitors of Glutaminase (GLS) | 410,000 tested, 0.21% active | AID 624170, 2012 | Potency, µM (series often up to 45.5 µM), without a hit: at the highest dose activity change, negative = inhibition, usual class: inhibitors | Glutaminase kidney isoform, mitochondrial (Homo sapiens), O94925 | GLS enzymatic activity, qHTS titration; further: potency means the concentration at half of the fitted maximal effect; on the % scale 0 is the no-effect control and ±100 the full control effect
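Human kidney-isoform GLS in 45 mM KH2PO4 pH 8.2, 0.02% Tween-20, with compound, started with 1mM L-Glutamine (added stock). Glutamate oxidase/HRP/Amplex red coupled fluorescence read at start and after 30 min at RT.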
hERG WT inh – qHTS for Inhibitors of KCHN2 3.1: Wildtype qHTS | Voltage-gated inwardly rectifying potassium channel KCNH2 (Homo sapiens), Q12809 | U2OS, BacMam KCNH2, thallium flux FluxOr; stronger effect = lower value | activity change, % at 1.84 µM | 340,000 tested, 0.37% active | AID 720551, 2013;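 active means maximum activity change below -70%; inconclusive means maximum activity change between -70% and -50%; inactive means maximum activity change above -50%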; further: on the % scale 0 is the no-effect control and ±100 the full control effect
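U2OS cells were transduced with wild-type KCNH2 virus (2.03 x 10^8 / mL) for 4 h at room temperature, then cultured overnight at 37 C. Thallium flux was read with FluxOr dye. Rate constants were normalized to DMSO controls.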
GLP1R cytotox – qHTS of GLP-1 Receptor Inverse Agonists: Cytotox Screen; HEK293 cAMP-luciferase reporter cells, luminescence, 24 h; Potency, µM (highest dose often 38.3 µM), for inactives: at the highest dose activity change, negative = inhibition, most hits filed as inhibitors; 410,000 tested, 0.13% active; AID 624418, 2012;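 further: loss of luciferase light is scored as toxicity; potency means the concentration at half of the fitted maximal effect; on the % scale 0 is the no-effect control and ±100 the full control effect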
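Luminescence readout: signal drop marks cytotoxicity. Plated cells grew 12 h at 37 °C, 5% CO2, received 23 nL compound for 24 h, then got luciferase reagent, read after 12 min at RT.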
KCNH2 3.1 block – qHTS for Inhibitors of KCHN2 3.1: Mutant qHTS; Potassium voltage-gated channel subfamily H member 2, brain isoform KCNH2 3.1 (human); U2OS KCNH2 3.1, thallium flux FluxOr; stronger effect = lower value; activity change, % (tested at about 1.8 µM); 340,000 tested, 0.95% active;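 active means maximum activity change below -70%; inconclusive means maximum activity change from -70% to -50%; inactive means maximum activity change above -50%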;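 further: thallium influx rate constant from kinetic fluorescence after stimulation buffer; on the % scale 0 is the no-effect control and ±100 the full control effect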
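Channel expression came from 3.1 mutant virus (1.77 x 10^8 /mL) applied to suspended U2OS cells for 4 h. Flux was tracked with FluxOr dye plus Red40 quencher, and kinetic rate constants normalized to controls.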
The depositor's hits bear a star; ? = inconclusive; / = no result shown; ! = not active in a repeat; [ ] = remark or other dose. Unless noted, the call rests on the fitted dose curve; in most records, active means well fitted curve in the direction sought with a large enough effect; inconclusive means small, poorly fitted or top-dose-only effect, or another doubt; inactive means no such curve, though single readings can be large; an effect the other way counts as inactive or inconclusive.

SMILES | GLP1R ag | GLP-1R inv ag | GLS inhibitor | hERG WT inh | GLP1R cytotox | KCNH2 3.1 block
O=C(COCCOCCOCC(=O)Nc1c(I)cc(I)c(C(=O)O)c1I)Nc1c(I)cc(I)c(C(=O)O)c1I | -3% | / | -16% | / | / | /
CCc1ccc(NC(=O)CSc2nccn2-c2ccc(OC)cc2)cc1 | / | 10µM* | -8% | / | -14% | /
CC1(C)CC2CC(C)(CN2S(=O)(=O)c2ccc(C(=O)Nc3ccc(S(=O)(=O)N4CCOCC4)cc3)cc2)C1 (centres undefined) | 1% | 11µM* | -1% | -5 | 11% | -31
Cc1cc(N/N=C/c2ccccc2Br)nc2ccccc12 | 0% | ? | 10% | -21 | ? | -82*
CCCCNCCCOc1cccc(Cl)c1Cl | -1% | 7.9µM* | 4% | 11 | ? | -6
Cc1onc(-c2c(Cl)cccc2Cl)c1C(=O)NC1CCCCC1 | 10% | ? | 9% | -15 | 9% | -4
CCOc1ccccc1N1CCN(c2nc3ccccc3nc2C(C#N)C(=O)OC)CC1 (centres undefined) | -10% | 7% | 12% | 2 | 9% | 15
CCc1cccc2c1NC(=O)C21N2CCCC2C(C(=O)c2ccc3ccccc3c2)C12C(=O)Nc1ccccc12 (centres undefined) | 2% | ? | 9% | -2 | 10% | -113*
COc1cccc(C(=O)NC(C)C(c2cccs2)N2CCN(C)CC2)c1 (centres undefined) | 3% | 1% | 4% | -5 | -8% | -72*
Cc1ccc(C(=O)N/C(=C\c2ccc(Cl)cc2)C(=O)NC2CCCCC2)cc1 | / | 10% | -4% | / | 2% | /
CCOC(=O)N1CCN(S(=O)(=O)c2ccc(C(=O)N(CCN(C)C)c3nc4ccc(Cl)cc4s3)cc2)CC1 | -3% | 8.9µM* | 9% | 40 | 0% | -19
O=C(c1[nH]c2ccccc2c1Sc1ccc(Cl)cc1)N1CCCCC1 | / | 10µM* | 15% | / | -1% | /
CCN1CCN(c2ccc(S(=O)(=O)N3CCCCC3)cc2NC(=O)COc2ccc(Cl)cc2)CC1 | 7% | ? | 5% | -21 | -13% | ?
S=C(NCc1ccco1)Nc1cccc(Cl)c1 | 0% | 8.9µM* | 21% | 0 | -12% | -3
CCC1=NN2C(=N)/C(=C\c3ccc(OCc4cc(=O)n5nc(CC)sc5n4)c(OC)c3)C(=O)N=C2S1 | -5% | 19% | 11µM* | -15 | 4% | -23
CO/N=C(/C(=O)N[C@@H]1C(=O)N2C(C(=O)O)=C(CSc3cnns3)CS[C@H]12)c1csc(N)n1 | -4% | / | 32µM* | / | / | /
Cc1ccc(C(CNC(=O)Nc2ccc(Cl)cc2)N2CCN(C)CC2)cc1 (centres undefined) | -6% | 8.9µM* | 5% | 33 | 0% | ?
COc1ccc(CCNC(=O)CSc2nc3nc(C)c(Cc4ccc(C)cc4)c(C)n3n2)cc1OC | / | -14% | 0% | / | -19% | /
O=C(CCN1C(=O)c2ccccc2C1=O)NC(=S)Nc1ccccc1 | -20% | 3% | 0% | -2 | -1% | 1
Cc1cc(N2CCN(C)CC2)nc2ccc(NC(=O)Nc3ccccc3)cc12 | / | ? | 13% | / | -3% | /
CCN(CC(O)c1cccc(O)c1)C(=O)C12CC3CC(CC(C3)C1)C2 (centres undefined) | 13µM* | ? | 6% | 1 | 0% | 2
Cc1ccc(F)c(S(=O)(=O)NC(=O)C2(C)CCN2C(=O)c2ccccc2)c1 (centres undefined) | 0% | 4% | 9% | / | 8% | /
O=C1c2ccccc2C(=O)N1/N=C/c1ccc(O)c(O)c1 | 12% | 64% | 2.5µM* | -1 | 0% | 10
COc1ccc(CNC(=O)C2CCN(C(=O)c3ccc(-n4ccc5ccccc54)s3)CC2)cc1 | / | ? | 3% | / | -10% | /
O=C(NCc1ccccn1)c1ccc(Cl)c(NC2=NC3CS(=O)(=O)CC3S2)c1 (centres undefined) | 3% | 0% | -7% | 5 | -6% | 11
SMILES | GLP1R ag | GLP-1R inv ag | GLS inhibitor | hERG WT inh | GLP1R cytotox | KCNH2 3.1 block
C[C@H](CO)N1C[C@H](C)[C@@H](CN(C)C(=O)Nc2ccc3c(c2)OCO3)Oc2ccc(NC(=O)CCC(F)(F)F)cc2C1=O | 7% | 2% | 14% | -3 | -2% | 13
CN(C)Cc1cc(C(F)(F)F)ccc1C(O)(c1ccccc1)c1ccccc1 | -8% | 8.9µM* | -2% | 10 | ? | 12
COc1ccc(-c2cc(C)no2)cc1S(=O)(=O)N1CCN(c2ccccc2F)CC1 | 8% | 10µM*! | 0% | -5 | 8% | -15
O=C(CCCNC(=O)/C(=C/c1ccc(F)cc1)NC(=O)c1ccccc1)OCc1ccccc1 | -5% | ? | -1% | -138* | -21% | -1
COc1cc2ccccc2cc1C(=O)N(CCN(C)C)c1nc2c(C)cccc2s1 | 3% | ? | -12% | 24 | -6% | -16
O=S(=O)(Nc1nc2ccccc2nc1NCC1CCCO1)c1cc(Cl)ccc1Cl (centres undefined) | 0% | ? | -7% | 0 | -8% | -40
CCN(CC)CC(=O)Nc1sc(C)cc1C(=O)c1ccccc1 | 30% | ? | -6% | 10 | -4% | -3
CCCCC(CC)C(=O)Nc1cc(C(=O)NCCC)ccc1N1CCC2(CC1)CC(c1cccc(Br)c1)=NO2 (centres undefined) | -2% | 15% | 1% | -84* | -2% | ?
COc1nc(NCCc2ccc(OC)c(OC)c2)nc(Nc2ccccc2)n1 | 22% | ? | 1% | -10 | -30% | 9
CCC1=NN(C(=O)C(=O)Nc2ccc(Br)cc2)C(O)(C(F)(F)F)C1 (centres undefined) | -1% | ? | 0% | 3 | ? | 2
Cc1cccc(-n2cnc3cc(C(=O)NC4CCCCCC4)ccc32)c1 | / | ? | 1% | / | ? | /
CCN(CC)S(=O)(=O)c1cccc(C(=O)Nc2ccc(C#N)cc2)c1 | 21% | -11% | -5% | 0 | -7% | -76*
COc1ccccc1NC(=O)NCCCN1CCN(c2ccc(F)cc2)CC1 | -2% | ? | 33% | / | -10% | /
O=C(NCC(c1ccco1)N1CCc2ccccc21)C(=O)Nc1ccc(F)cc1F (centres undefined) | -5% | 4µM* | 12% | -3 | -1% | -16
COc1cccc(Nc2c3c(nc4c(-c5ccccc5)c(C)nn24)CCC3)c1 | 2% | 5µM* | 5% | 17 | 2% | -7
CC(=O)N1c2ccccc2CC1C(=O)N1CCN(c2cc(Cl)ccc2C)CC1 (centres undefined) | / | ? | -5% | / | 6% | /
COc1ccc(Oc2nnc(-c3ccc(C)cc3)c3ccccc23)cc1 | -3% | -10% | -4% | -7 | -5% | -2
Cc1cc(C)n(S(=O)(=O)/C=C/c2ccccc2)n1 | -15% | ? | -11% | -88* | -13% | -9
Cc1cccc(C2c3[nH]c4ccccc4c3CCN2Cc2cccn2-c2ncccn2)c1 (centres undefined) | 6% | ? | -7% | ? | ? | ?
